KDM5B inhibitor – KDM5B demethylase inhibition. 2.6% of 220,000 active. KDM5B demethylase, FDH-coupled NADH fluorescence (FDH is formaldehyde dehydrogenase). AID 1347165. Q9UGL1. Potency, µM (doses to about 57.7 µM), most hits filed as inhibitors; active = well fitted inhibition curve with a large enough effect; note: 0% is about no effect; nearly all actives have a fitted effect of over 70% in size
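Measured: NADH fluorescence change, 30 min, RT. System: KDM5BΔAP 200 nM final, H3K4me3 peptide, α-KG, Fe(II), ascorbate, NAD⁺ plus FDH, pH 7.5 HEPES. Compounds: titrated, 10 min pre-incubation with enzyme.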
An asterisk follows results filed as active; i = inactive. Many of the other results were omitted from the sample, so hits are more common in it than they were. Potency is the fitted concentration of half-maximal effect.

SMILES	KDM5B inhibitor
C=C(C)Cn1c(Br)nc2c1c(=O)[nH]c(=O)n2C	i
Cn1ncc(C(=O)NCc2cccnc2)c1-n1cccc1	i
CC(=O)N1CCC(C(=O)NCc2nnc3ccc(-c4ccc(C)cc4)nn23)CC1	32µM*
CN(CCNC(=O)NC1CCC(C(F)(F)F)CC1)Cc1ccccc1 (configuration not stated)	i
CN(C)Cc1ccc(-c2cc3c(ccn3Cc3cccnc3)c(C3=CCOCC3)n2)cc1	35µM*
COCC(=O)N1CCC(Cc2nc(C3CCOCC3)no2)CC1	i
CC(C)Nc1nnc(SCc2nc(-c3ccccc3Cl)no2)s1	i
COc1ccc2cc(C3CN(C(=O)CNC(=O)C(C)C)CCO3)ccc2c1 (configuration not stated)	i
Cc1noc([C@@H]2CN(Cc3cccc(F)c3F)C[C@H]2CO)n1	i
O=C(CCN1C(=O)C2C3CC(C(Br)C3Br)C2C1=O)OCC(=O)c1ccc([N+](=O)[O-])cc1 (configuration not stated)	i
O/N=C/c1cc[n+](C/C=C\c2ccccc2)cc1	i
CNC(=O)CCNc1c(-c2cccc(F)c2)nc2cnccn12	28µM*
O=C1c2cnc(-c3ccccc3)nc2OCCN1Cc1ccc(F)cc1F	i
CN1CCC2(C1)CN(CC1CCOCC1)c1ccc(C(=O)NCc3ccccc3)cc12 (configuration not stated)	40µM*
O=C1CC[C@]2(C(=O)N3CCCCC3)CCCC[C@H]2N1CCc1ccccc1	i
Cc1ccc(CNC(=O)c2c(C)noc2-c2ccc3c(c2)OCO3)o1	25µM*
Cc1ccc(-c2cc3c(ccn3C)c(C(=O)NCCc3cnc[nH]3)n2)cn1	i
CC(C)(C(=O)O)c1cnc(N2C[C@@H](CO)[C@H](CO)C2)nc1N1CCOCC1	i
O=C(NCc1cccs1)c1cc(Br)cn2ccnc12	40µM*
O=C(NCCc1ccc(Cl)cc1)c1cccs1	i
Cc1ncsc1CCCNc1nc(-c2ccccn2)nc2c1CCNCC2	i
CC1(COc2ccccc2)COc2ccc(C(=O)NCc3cnccn3)cc2N1 (configuration not stated)	i
O=S(=O)(NC(c1ccccc1)c1ccccc1)c1cccs1	i
O=C(O)[C@@H]1CN(S(=O)(=O)C2CC2)C[C@H]1c1ccccn1	i
Cc1c(CC(=O)NC2CC2)c2c(n1Cc1ccc(F)cc1)CCCC2=O	i
SMILES	KDM5B inhibitor
O=C(O)c1nccnc1C(=O)Nc1ccc(Cl)cc1Cl	i
Cn1c(CNC(=O)CC2CCN(S(C)(=O)=O)C2)nc2ccccc21 (configuration not stated)	i
CCN(CC)c1ccc(C(=O)NCc2nnc3c(-c4nc(C(C)C)no4)cccn23)cc1	i
CC(C)c1noc(-c2cn(C3CCN(C(=O)c4cc(Cl)ccc4F)C3)nn2)n1 (configuration not stated)	i
COc1cccc(C(=O)NCCn2ccn3nc(-c4ccc(C)c(C)c4)cc3c2=O)c1OC	35µM*
N#Cc1cccc(C(=O)NC2CCN(c3cc(-c4cccs4)[nH]n3)CC2)c1	i
CC(NC(=O)C1CCCN(c2cnc3nccnc3c2)C1)c1cccnc1 (configuration not stated)	i
CCN(CC)c1nc2ccccc2nc1C(=O)Nc1ccc(F)c(F)c1	i
Cc1cccc(-c2noc(CSc3n[nH]c(=O)c4cc(-c5ccco5)nn34)n2)c1	i
CC(C)NC(=O)c1ccc2nccn2c1	141µM*
COc1ccc2c(c1)CCC/C2=N\O	i
O=C(Nc1ccc(Cl)c(C(F)(F)F)c1)c1ccc2ccccc2c1	i
Cc1ccc(OCCNC(C)C)cc1	i
Cc1cccc(NC(=O)CN2CCN(Cc3csc(-c4ccccc4)n3)CC2)c1C	i
O=C(c1csc(-c2ccsc2)n1)N1CCCC1c1ccccc1 (configuration not stated)	i
COc1cccc(CNC(=O)CC2CCOCC2)c1OC	i
COc1ccccc1-c1cnc2n[nH]c(-c3ccccc3)c2n1	35µM*
Cc1cccc(-c2cnc3n[nH]c(-c4ccccc4)c3n2)c1	35µM*
O=Cc1ccc(-c2ccc(Br)cc2Br)o1	i
COc1ccc(NC(=O)c2cnc3n[nH]c(-c4ccc(OC)cc4C)c3n2)cc1	i
CCOCCN1C(=O)COC[C@@H]1[C@H](O)c1ccc(NC(=O)Cc2ccccc2)cc1	i
COc1cccc(CN2CCc3nc(C)nc(-c4ccc(O)cc4)c3C2)c1	i
Cc1cc(-c2cc(-c3ccc(F)cc3)nc3c(C)noc23)ccn1	i
COc1cc(C(=O)Nc2ccc3oc(=O)ccc3c2)cc(OC)c1OC	i
COc1ccc(-c2nnsc2C(=O)NC2CCCC2)cc1	i
SMILES	KDM5B inhibitor
COCCN1Cc2[nH]nc(-c3cccc(NC(C)=O)c3)c2CC1=O	i
COc1cccc(NC(=O)C2(C)CCCc3cnc(N(C)C)nc32)c1 (configuration not stated)	40µM*
CC(C)NC(=O)c1cc(-c2ccc(S(C)(=O)=O)cc2)nc2c1cnn2C	79µM*
COc1ccccc1-c1cc(C(=O)N2CCOCC2)nn2cnnc12	i
CSc1ccc(CN(C)CC(=O)N(C)c2ccccc2C(=O)NCc2ccco2)cc1	i
CC(C)=CC(=O)N1C[C@@H](NC(=O)Nc2ccc(F)cc2F)C[C@H]1C(=O)N[C@H](Cc1c[nH]c2ccccc12)C(N)=O	i
COc1ccc(C(C)=O)c(OC(=O)c2ccc(F)cc2F)c1	i
CCCNC(=O)CN(C)C(=O)CCCc1c[nH]c2ccccc12	i
Clc1cccc(-n2cccc2)c1	i
COc1cccc(C(=O)N2CCC(C(=O)N[C@@H]3CCOC[C@H]3OC)CC2)c1	i
COc1ccc(C)cc1S(=O)(=O)Nc1ccc(Nc2nc(C)cc(N3CCCC3)n2)cc1	i
C[C@@]1(O)CCN(c2ncccc2C(=O)c2nccs2)C[C@@H]1O	i
CCCCNc1nc2c(c(=O)n(C)c(=O)n2C)n1Cc1ccccc1Cl	i
COc1ccc(S(=O)(=O)N2CCCCC2)cc1NC(=O)Cc1nn(C)c(=O)c2ccccc12	i
CC(C(=O)O)N1CC2(CCC1=O)CCN(C(=O)N1CCCC1)CC2 (configuration not stated)	i
COCCn1ccc2c(OCC(=O)Nc3cccc(C)c3C)cccc2c1=O	i
O=C(Nc1cccc(F)c1)Nc1ccnn1C1CCN(C(=O)CCN2CCCO2)CC1	i
COCCNC(=O)c1nc(-c2cccnc2)c2cnccn12	i
O=C(N[C@H]1[C@H](O)[C@H](O)C[C@@H]1c1ccc(N2CCOCC2)nc1)c1nc2ccccc2s1	i
COc1cccc(CC(=O)N[C@@H]2CCC[C@@H](C(=O)NCc3cc(C)on3)CC(=O)N(C)C2)c1	i
Cn1cc2c3c(cccc31)CN(C(=O)c1ccccc1Cl)CC2	i
Cc1noc(-c2ccn3c(CNC(=O)c4cccc(F)c4)nnc3c2)n1	28µM*
NC(=O)C1CN(C(=O)c2nn(-c3ccccc3)c(=O)c3ccccc23)c2ccccc2O1 (configuration not stated)	i
O=C(CCc1ccc2c(c1)OCO2)N[C@H](c1cccs1)C1CC(O)C1 (some centres not stated)	i
Cc1ccc(C(=O)N2C[C@@H](F)C[C@H]2C(=O)N2CCCCC2)c(C)c1	i
